From the supplement of paper PMC11732987, “Enantioselective OTUD7B fragment discovery through chemoproteomics screening and high-throughput optimisation” (Communications Chemistry, 2025)

Assays:
Experiment in all cases: log2 ratio of Biotin-Ahx-Ub-VS probe labelling (fragment/DMSO); higher = less target engagement (more negative = stronger competition), active = hit call of the paper (q ≤ 0.05, log2 ratio ≤ -1)
Settings in all cases: compound concentration: 200 uM; treatment time: 3 h
USP34 = USP34 (UniProt Q70CQ2)
Procedure, shortened: (§1)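 HEK293T lysate in Tris/CHAPS/IGEPAL buffer with protease inhibitors (495 µg per sample) was given fragment at 200 µM or vehicle for 3 h, in triplicate. It then received Biotin-Ahx-Ub-VS at 0.5 µM final for 1 h. Labelled DUBs were NeutrAvidin-enriched, digested with LysC and trypsin, and run by diaPASEF LC-MS/MS. Values are average log2 fragment/vehicle ratios by unpaired t-test on global-median-normalised Spectronaut quantities of proteins with ≥2 unique peptides.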

USP36 = target: T1, USP36 (UniProt Q9P275)
T1 sequence (whole entry): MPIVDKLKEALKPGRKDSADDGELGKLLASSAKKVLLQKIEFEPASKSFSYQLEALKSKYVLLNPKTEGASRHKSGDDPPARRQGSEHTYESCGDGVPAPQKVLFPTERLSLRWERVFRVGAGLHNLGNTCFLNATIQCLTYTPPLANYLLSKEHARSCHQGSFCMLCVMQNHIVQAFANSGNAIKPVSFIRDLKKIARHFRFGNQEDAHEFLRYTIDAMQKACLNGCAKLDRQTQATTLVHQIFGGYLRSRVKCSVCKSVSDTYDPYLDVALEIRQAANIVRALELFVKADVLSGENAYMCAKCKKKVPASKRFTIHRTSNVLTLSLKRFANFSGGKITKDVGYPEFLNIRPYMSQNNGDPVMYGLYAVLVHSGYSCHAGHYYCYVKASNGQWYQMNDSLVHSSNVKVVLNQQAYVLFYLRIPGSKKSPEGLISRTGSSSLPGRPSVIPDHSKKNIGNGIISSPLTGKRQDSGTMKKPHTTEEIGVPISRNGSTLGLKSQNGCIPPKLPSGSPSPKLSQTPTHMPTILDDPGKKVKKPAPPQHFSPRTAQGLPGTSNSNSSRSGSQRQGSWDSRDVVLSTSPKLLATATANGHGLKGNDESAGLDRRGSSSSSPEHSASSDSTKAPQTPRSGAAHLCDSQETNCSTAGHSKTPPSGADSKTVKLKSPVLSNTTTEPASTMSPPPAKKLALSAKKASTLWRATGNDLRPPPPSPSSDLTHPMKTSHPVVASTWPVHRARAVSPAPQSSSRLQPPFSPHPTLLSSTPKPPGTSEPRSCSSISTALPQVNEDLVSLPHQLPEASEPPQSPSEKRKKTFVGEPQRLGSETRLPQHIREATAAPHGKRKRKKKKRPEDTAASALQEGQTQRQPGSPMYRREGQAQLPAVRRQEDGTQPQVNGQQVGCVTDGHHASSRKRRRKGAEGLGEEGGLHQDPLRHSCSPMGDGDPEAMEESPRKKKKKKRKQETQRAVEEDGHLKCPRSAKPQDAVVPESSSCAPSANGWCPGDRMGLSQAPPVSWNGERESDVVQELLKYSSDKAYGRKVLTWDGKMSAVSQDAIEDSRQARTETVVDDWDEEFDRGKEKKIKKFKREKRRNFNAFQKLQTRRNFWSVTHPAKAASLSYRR
Procedure, shortened: as §1

USP38 = target: T2, USP38 (UniProt Q8NB14)
T2 sequence (whole entry): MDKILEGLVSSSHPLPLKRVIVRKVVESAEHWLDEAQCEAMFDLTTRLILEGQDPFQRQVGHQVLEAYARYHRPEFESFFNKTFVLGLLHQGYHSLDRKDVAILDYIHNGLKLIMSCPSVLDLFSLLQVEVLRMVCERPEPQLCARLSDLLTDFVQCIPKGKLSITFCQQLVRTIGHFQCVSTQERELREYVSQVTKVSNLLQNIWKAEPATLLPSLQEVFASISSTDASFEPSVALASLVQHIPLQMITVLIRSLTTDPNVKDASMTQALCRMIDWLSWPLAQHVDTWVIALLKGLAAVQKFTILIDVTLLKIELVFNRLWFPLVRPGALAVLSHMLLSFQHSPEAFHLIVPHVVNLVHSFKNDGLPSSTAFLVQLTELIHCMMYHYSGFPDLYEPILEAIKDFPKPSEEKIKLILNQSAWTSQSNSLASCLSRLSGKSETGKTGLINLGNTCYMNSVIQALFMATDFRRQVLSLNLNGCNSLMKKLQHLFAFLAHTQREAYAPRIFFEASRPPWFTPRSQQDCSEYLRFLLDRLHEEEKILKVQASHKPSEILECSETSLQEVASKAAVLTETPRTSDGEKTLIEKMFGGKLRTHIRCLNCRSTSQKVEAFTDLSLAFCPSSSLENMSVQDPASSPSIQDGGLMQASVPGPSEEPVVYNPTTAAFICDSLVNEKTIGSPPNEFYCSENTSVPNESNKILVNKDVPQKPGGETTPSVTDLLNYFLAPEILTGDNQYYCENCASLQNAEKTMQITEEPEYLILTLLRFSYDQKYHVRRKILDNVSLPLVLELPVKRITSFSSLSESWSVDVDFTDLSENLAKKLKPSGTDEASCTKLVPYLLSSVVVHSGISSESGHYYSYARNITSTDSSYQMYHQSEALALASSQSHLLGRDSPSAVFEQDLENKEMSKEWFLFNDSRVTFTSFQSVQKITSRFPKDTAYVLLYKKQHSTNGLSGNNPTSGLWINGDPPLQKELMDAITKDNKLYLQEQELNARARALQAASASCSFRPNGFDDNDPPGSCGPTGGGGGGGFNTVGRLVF
Procedure, shortened: as §1

USP39 = target: T3, USP39 (UniProt Q53GS9)
T3 sequence (whole entry): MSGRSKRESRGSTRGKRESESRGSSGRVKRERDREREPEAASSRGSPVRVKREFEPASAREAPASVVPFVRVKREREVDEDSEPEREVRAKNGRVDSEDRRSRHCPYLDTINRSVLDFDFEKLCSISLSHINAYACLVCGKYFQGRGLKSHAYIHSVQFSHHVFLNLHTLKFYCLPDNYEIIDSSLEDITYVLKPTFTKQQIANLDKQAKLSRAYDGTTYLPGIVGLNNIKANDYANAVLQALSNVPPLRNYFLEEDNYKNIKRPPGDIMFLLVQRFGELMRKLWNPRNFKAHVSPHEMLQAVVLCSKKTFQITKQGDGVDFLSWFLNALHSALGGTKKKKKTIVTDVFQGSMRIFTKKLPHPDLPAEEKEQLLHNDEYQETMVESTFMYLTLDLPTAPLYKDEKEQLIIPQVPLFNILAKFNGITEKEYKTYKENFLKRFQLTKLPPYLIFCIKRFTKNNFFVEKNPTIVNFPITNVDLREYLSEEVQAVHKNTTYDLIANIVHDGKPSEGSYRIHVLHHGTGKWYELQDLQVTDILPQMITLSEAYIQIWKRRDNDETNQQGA
Procedure, shortened: as §1

USP4 = target: T4, USP4 (UniProt Q13107)
T4 sequence (whole entry): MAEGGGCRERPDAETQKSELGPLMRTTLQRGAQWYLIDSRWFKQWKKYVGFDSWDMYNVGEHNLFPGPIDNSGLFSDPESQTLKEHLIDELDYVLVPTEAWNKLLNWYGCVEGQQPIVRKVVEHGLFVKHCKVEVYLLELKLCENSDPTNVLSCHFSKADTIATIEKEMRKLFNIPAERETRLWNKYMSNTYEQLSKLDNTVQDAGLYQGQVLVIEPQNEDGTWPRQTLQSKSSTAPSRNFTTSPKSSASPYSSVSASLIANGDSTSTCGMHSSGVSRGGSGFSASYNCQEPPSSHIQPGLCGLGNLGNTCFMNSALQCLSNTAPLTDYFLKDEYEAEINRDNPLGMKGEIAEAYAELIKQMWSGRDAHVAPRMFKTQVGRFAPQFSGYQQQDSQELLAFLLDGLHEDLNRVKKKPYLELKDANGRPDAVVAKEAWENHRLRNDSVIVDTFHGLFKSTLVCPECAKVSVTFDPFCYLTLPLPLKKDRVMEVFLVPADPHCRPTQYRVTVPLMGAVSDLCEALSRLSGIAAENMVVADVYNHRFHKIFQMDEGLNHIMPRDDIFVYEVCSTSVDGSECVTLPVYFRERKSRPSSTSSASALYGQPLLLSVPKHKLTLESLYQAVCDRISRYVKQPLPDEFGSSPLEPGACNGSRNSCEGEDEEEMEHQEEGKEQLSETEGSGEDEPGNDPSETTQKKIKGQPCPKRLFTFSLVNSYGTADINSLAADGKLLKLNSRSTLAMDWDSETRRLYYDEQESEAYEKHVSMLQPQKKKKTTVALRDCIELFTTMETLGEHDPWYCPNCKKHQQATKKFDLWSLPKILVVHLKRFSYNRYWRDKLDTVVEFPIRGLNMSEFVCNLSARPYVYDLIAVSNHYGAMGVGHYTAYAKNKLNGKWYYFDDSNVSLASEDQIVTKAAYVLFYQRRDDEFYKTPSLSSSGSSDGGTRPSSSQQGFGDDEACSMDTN
Procedure, shortened: as §1

Measured: log2 ratio of Biotin-Ahx-Ub-VS probe labelling

Sequence of USP34 (Q70CQ2 whole entry, the tested form may be a part): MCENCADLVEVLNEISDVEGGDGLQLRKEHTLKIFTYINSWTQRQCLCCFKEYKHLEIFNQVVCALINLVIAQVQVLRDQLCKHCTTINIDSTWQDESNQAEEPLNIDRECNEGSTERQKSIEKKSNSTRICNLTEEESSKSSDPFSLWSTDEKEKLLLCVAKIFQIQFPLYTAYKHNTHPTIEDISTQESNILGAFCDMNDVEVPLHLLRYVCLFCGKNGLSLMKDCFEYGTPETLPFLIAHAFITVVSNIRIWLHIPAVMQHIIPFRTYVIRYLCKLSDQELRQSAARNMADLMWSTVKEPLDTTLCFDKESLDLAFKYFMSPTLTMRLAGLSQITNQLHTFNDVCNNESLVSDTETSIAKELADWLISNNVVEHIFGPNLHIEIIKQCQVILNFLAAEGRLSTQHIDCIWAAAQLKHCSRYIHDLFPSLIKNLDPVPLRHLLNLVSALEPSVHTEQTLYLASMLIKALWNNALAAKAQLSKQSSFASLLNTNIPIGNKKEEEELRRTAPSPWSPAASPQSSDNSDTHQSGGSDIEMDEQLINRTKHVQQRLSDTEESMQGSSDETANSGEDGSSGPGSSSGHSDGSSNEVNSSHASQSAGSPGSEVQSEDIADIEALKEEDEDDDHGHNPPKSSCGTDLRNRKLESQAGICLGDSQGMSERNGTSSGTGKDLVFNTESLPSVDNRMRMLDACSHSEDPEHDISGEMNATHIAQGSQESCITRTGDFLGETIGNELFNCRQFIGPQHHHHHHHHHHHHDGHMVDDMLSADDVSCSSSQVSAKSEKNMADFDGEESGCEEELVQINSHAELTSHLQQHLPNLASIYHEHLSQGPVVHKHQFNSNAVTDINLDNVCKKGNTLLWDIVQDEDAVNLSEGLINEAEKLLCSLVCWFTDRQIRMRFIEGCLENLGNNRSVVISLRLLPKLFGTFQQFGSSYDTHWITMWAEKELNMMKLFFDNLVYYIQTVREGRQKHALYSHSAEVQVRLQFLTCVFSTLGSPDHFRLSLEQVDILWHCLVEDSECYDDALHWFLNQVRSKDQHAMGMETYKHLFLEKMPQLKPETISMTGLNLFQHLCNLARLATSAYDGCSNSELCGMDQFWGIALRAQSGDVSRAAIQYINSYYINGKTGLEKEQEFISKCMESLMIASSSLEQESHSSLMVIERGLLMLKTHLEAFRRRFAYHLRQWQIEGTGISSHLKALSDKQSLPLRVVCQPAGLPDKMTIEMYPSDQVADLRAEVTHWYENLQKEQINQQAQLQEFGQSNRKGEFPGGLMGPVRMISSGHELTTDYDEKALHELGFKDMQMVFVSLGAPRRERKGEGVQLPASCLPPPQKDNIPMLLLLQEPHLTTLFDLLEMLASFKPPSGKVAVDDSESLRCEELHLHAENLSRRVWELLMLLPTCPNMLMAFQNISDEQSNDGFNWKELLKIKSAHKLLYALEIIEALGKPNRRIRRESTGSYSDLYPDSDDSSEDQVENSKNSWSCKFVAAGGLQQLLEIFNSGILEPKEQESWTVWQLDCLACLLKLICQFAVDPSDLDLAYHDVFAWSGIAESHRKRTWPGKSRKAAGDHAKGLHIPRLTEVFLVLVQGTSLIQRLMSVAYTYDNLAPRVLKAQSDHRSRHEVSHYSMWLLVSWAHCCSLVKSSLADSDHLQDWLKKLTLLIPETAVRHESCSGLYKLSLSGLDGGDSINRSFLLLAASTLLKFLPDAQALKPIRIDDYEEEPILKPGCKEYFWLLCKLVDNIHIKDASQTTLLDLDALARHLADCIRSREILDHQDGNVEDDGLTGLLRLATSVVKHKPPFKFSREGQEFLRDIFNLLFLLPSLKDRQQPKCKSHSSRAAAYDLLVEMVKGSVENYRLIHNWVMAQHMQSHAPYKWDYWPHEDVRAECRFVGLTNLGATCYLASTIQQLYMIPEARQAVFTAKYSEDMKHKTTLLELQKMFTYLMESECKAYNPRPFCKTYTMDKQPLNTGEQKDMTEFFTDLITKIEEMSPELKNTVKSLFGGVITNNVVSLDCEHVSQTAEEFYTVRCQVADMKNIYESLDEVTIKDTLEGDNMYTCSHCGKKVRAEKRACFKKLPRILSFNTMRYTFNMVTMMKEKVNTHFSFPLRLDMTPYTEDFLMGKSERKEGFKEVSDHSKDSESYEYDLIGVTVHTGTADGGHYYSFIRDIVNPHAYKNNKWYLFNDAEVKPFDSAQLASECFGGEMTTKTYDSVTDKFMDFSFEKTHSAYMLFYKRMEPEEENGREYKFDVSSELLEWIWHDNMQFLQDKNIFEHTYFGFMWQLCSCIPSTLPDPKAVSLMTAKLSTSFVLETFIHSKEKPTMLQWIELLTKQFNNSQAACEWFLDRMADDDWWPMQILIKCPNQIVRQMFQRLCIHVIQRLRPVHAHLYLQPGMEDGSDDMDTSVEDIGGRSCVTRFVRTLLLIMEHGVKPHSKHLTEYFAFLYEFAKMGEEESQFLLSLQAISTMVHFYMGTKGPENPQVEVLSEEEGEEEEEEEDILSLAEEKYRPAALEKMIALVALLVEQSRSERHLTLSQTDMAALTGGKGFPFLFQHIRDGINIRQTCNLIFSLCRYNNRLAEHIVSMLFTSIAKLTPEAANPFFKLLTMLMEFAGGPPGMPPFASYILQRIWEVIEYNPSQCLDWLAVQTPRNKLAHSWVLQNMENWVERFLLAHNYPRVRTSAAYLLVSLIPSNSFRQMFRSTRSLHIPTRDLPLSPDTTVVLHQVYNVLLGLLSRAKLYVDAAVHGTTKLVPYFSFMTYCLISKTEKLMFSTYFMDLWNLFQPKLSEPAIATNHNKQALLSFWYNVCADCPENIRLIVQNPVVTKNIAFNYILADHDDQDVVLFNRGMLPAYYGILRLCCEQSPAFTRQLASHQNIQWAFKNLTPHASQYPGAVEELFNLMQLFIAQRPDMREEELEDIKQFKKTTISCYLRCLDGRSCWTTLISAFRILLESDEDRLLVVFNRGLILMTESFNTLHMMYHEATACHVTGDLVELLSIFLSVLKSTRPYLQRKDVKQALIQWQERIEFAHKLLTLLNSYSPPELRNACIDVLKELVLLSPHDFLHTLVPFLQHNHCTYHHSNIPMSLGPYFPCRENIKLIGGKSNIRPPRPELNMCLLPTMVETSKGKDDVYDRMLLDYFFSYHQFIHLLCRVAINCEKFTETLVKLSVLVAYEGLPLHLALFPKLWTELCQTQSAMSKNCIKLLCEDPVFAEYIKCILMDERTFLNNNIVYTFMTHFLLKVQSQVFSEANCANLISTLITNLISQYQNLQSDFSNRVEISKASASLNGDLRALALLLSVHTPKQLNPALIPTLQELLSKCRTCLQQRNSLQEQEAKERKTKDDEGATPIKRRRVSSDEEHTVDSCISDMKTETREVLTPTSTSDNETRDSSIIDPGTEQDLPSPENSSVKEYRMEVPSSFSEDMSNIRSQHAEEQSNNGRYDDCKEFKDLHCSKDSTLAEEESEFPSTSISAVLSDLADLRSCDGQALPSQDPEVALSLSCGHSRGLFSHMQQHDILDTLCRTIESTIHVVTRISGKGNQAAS

O=C(CCl)NCc1ccc(Cl)cc1
inactive: USP34 -0.211 | USP36 0.0776 | USP38 -0.0243 | USP39 -0.155 | USP4 0.0847
